Source: PubChem BioAssay AID1159506 (National Center for Advancing Translational Sciences (NCATS), 2015)
The full ranking holds about 59,000 sequences; the median of the read-out is about -0.00055, and the lowest 2% start at about -2. Only a selection was taken, and the lowest values are over-represented in it overall.

experiment: Identification of proteins required for the processing of the EWS-FLI1 nascent transcript; details: TC32 Ewing sarcoma NR0B1-luc vs CMV-luc (EWS-FLI1 target promoter against control promoter), 48 h; screened at 20 nM (by protocol);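 further: robust z of luciferase light less the median z of siRNAs with the same seed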
How it was run: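 Genome-wide siRNA screen (Ambion v4.1, three siRNAs per gene, 20 nM final, RNAiMax) in Ewing sarcoma TC32 cells carrying NR0B1-promoter or CMV-promoter luciferase; OneGlo luciferase read 48 h post-transfection. Data normalized, z-score-MAD transformed and seed-adjusted.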

Sequence	seed-corrected z-score
AUUGGAGCAAGACUUUUAG against BDKRB1	-0.291
UGUCGUCAAAGUAUAAUCG against ETV5	-2.12
UUAGAGUCAUGCAUGAGGG against MROH7	-0.225
UAGGUUGCAUCAUAGAGGG against CFL1	-2.11
AUCGGCAAAGUAAUUCUGG against NECAB3	0.533
UUCAUUAAGAAGCACCUGG against NDFIP2	0.91
UAGAAGAUAGGUGAAGUGA against DNAJC22	0.192
UAGGGAUUCCCUGUAGUUC against COLEC10	1.57
UCUGUGUCCACAGAGCCGU against GPR78	-2.26
UAGAAAGUCUUUACUAUGU against PIGA	-1.02
UAUUCGUCAGCUCAAACUC against IQCH	-1.02
UGUGGUUGAAGAGGCUUGU against TMEM39B	-2.3
UUGAACUAAACAUAUCAGC against TAB3	1.2
UAGGGUUUGCCUUCGUGCU against CRIP1	-3.24
UUGACAAAAGUGAGGAUCG against LGALS14	0.5
UCCGAGAUGAGGUAUUAGG against PPIP5K2	0.207
UACAGUAUCAGCUUCUACA against LOC643855	0.618
AAUAGAUUCAACAAGGGUG against BCL10	1.13
UAUCUUUAUCAAAACCUCG against EFCAB1	-0.824
AUACUGUAGACGUACCUCU against F2R	-0.762
UGAGCGAUUGUUAAAUGCC against ZNF781	-0.576
UUAGCUGCUCGGUAACUGG against EPB41	-2.39

Sequence	seed-corrected z-score
AGAUGAAAAAGUAAGGCCG against TRIM58	-0.628
UGAUCCAUGGGUUCGAUCC against ROCK2	-0.007
UAGCCCUCACCAUAGAUGC against SYNGR2	0.181
UUGGCGUUCAUAAGCCGCC against PTRH1	0.961
UGAUCUAUCUUAGUCGCUC against POLQ	-0.0262
AAUCUCAUGAGUUGCAACC against MMP26	-0.158
AAUGGAUCCAAAGAGGCUA against KIFC2	0.744
UGUCAAGUCGGGUUCACCC against CCDC97	-0.229
GAUGUAGAAGCCAUAGUUC against NIPAL4	0.499
UCCUUUUCCACGACCAUCG against CCR2	-1.29
UGUAUUCCAACCUACAAAC against HGSNAT	-0.666
UAGUUGAAGAGGGCGUGGG against TAS1R3	-0.153
AUGGUCUUGCCAUCUACCG against RABL2A	-2.05
UUAGGGCUUGGUAUAGAGG against ST18	0.568
UCCUGGUUAAAUAGGAAGG against BLID	-0.822
UUCUUUAGACUGUCCAGCG against KLHL6	-2.04
UUAUCUGUGACAUAAGUUG against ALG13	-2.26
UGGAUUGUAACCUUUCAUC against EIF2B5	-0.151
UAGGGUGAGUCAAUAAUGG against CSTF2T	-0.0525
AUAUUUGCAACCUGCAUUC against SPG7	-0.324
UAAUGUCCAAGAUGGUCAC against CELSR1	0.481
UUCCUUCUCGUCGUCGUAG against SERPINH1	-0.218

Sequence	seed-corrected z-score
AACACUAUUUAGCUCAUUC against TARBP1	0.0464
UUCUUGUAGUCCUCUAGGC against FZD8	0.236
UUCAAAUCCCUAUUAAAGC against ARFIP1	0.962
UCACAAACCACGUUACACG against PABPC3	-0.495
UAAGUAGAUGGAGGACACC against MRGPRF	-2.16
UAACGAAUAAUCAUCUUCC against ICE1	0.115
UCAGUUUGCAAUUAGGCAG against LOC113230	0.933
UCUGGUUCUUUGUAAAGGC against S100A11P1	-2.25
AUUGGUAUCCUAACUAUUC against EFHD1	0.876
ACAGGUGCAUUGGACUUGG against KCTD15	-3.06
UUAUAACCACUGACUCUCC against MIPEPP3	0.124
AAAACUACCGUUUGUGCAU against RPS27	0.994
UAUGGGCCGUGGACUCUCA against TPSAB1	-0.127
UAGGUCAUAACAGAAUGCU against FLNC	-0.156
UCUUGUGGAUGUAAUAUGC against SIMC1	-0.283
GACAUGGCAGUGAGCUUCC against CBX2	-0.4
UCAAUAUCCAGACCUGGUG against SF3A1	-2.88
UUAGUUCCAUGCCUUGCUC against ATP6V0A4	-0.497
UACGUCAAACGGAACUUCC against LRPPRC	-0.194
AAAUGUACAGAACUAUCUC against PADI2	-2.36
AAAUCAACCAAUUAAAGUC against LOC403323	1.01
AUUGAUGUAAUCUCCGUCC against PTPN7	-1.34

Sequence	seed-corrected z-score
UAUGAUCGAACUUUUUGAG against RSG1	-2.03
UCACUGUCAAACUCGUGCC against ARHGAP33	-2.08
UACAAUACUAUUUCGAAUC against ZNF44	-0.235
UUCGCAUUGCUUCUAACUC against UACA	0.538
UUCUUUAUCCUUAGUCCUC against NFATC2IP	-3.11
UUCUUCAACCUUGAGGCGG against SNAPC5	0.755
UACGCGGGCAAACUUCUCC against LRRC14	0.0562
AAAGUCCCAAGUGCUAAGA against FAM180B	2.95
UAAAUAGCAGCAUCUACUC against PPM1E	0.41
UCAUCUACCUGUAUUACCU against CDCA8	-0.479
UUCUCAAUGAUAUUAUGGG against SREBF2	-0.569
AUAUGGUCAAAUGAGUUAG against KIF3B	1.67
UUCUUUGCCUCGCUUAUUC against OLFML2B	0.806
UACGGUAUGACUUUCGUUG against RPL23	-2.37
UGCUGUUAGUUUGUGAUGC against LOC729254	0.247
AAAGUUGGAAUACCGAGGU against C15orf61	0.00537
AUAUGAUUCCCAAUUAAUG against TMEM119	1.74
UUGCCGUAGACAGCAUGGG against GPR173	-0.733
UUCUGAACCUUCGCAGUGC against PPP1R3B	0.0534
AAAAUUUCAUCCAUCAAUC against NUS1	0.0341
AACUGUCUUGUUGCUCUUG against NFKBID	-0.0314
UACGAGGAUGUUGUAUUCC against N4BP1	-0.092

Sequence	seed-corrected z-score
AUCAAUUUGUCCUCCAUCC against RNPS1P1	-0.331
AACUCCGUCAGUUCCUUCC against FAM167A	0.463
UGAAUAAUACCUAUAAUCC against OR4F6	-0.573
UCCACUAUUACAACAGCCC against SFPQ	-2.65
UCUGGGUACAAUCUGGUGU against CHCHD10	-2.26
UUGUAGUUCAGCUGGUUGU against SPATA2	-2.04
AAAGUUCUCGAAAUGCUUC against GLOD4	-0.0199
UCCAGCUGAACUGUCACUC against TBX10	-0.201
UUCCAUAUAGCAGUGCACU against NDUFAF1	1.09
UUGGGUCCGACAGUGAAGA against FAAP20	0.502
AACGUAGAAAAGCAUAUCG against DENND5B	-0.0535
UACUUUCAUAUGCAGGUCC against PCDH8	-1.4
UUAGCAUUAAAACAGGUAG against GC	-0.347
UGAGUGAUAGUCUAGACUC against SOX9-AS1	0.0191
UGUAGUAAUGUGAUUUUCC against CTBP2	1.22
UUACUAAAGACUGACAACC against ZNF208	-0.0968
UAGUUAAUGGAGUAACUCC against KDM5C	-0.0641
UCAUAUGGAACUCUAAAGC against PIK3CG	0.358
UGAAGUUCAGCUACUAGCC against DIMT1	-0.104
CAAUACUCCAGCAUCAGGC against OPA3	-2.35
UCAGGGUGCAGCAUGAAUC against LOC338667	0.765
AACUCUAUUCAUGAGCUCG against ANGPTL5	0.0468

Sequence	seed-corrected z-score
UACAUAGUAAACUCGCCCG against ITCH	0.22
AAUGGAAAUAUUCUCGACC against CNRIP1	-0.303
UAGGCAAACAUGCACCUGG against POLG	-0.765
UGGUUAUUAAUGGUGCACC against ELF2	-2.8
UUUUUCUUCACAGGUGUUU against HIST1H1D	-0.582
UCCGGUCAAACUUAGUGCC against AQR	-3.37
AGACGUUCCAUUCAUAUCU against RBMY1F	0.399
AACUGGUUCAUCAGUGUCC against WDR89	-2
UCUUCUUAGACCUUUCGGG against PRPF38A	-2.28
UUUGAUAACAGUUCACUGG against PLAG1	1.2
UCUUGAACCGGAUCGAUGC against TTLL9	-0.369
AAGAUAGUCAAGCAUGUGC against ELMO3	0.733
UUCGUCCUUAUGCUCUUUC against HOXA7	0.383
UGUCUAAUAAACAAGUUAC against DNA2	-0.418
UUUUGUAUGUAGACAUUGG against DEFB135	-0.8
AGCUUUUCCAAAACCGUGC against NGDN	2.14
UGAUAUAGGAGUUAGACUG against KRTAP2-2	0.0896
UAAAUGGCCGUGAUCAAUC against PRDM16	-0.168
AUAGUGUAAAGAACAUCCG against HNRNPL	2.46
ACCGUUAAACUUGUAAUCG against ZFYVE9	0.0151
AACAUAGCUAAAAUGAUCC against CLMN	-2.28
UCUGGGAACACCCUCAGCA against GABRR2	-0.593
